The sequences below were run against T1, ETS1 (UniProt P14921) (assay: ETS1 binding intensity (PBM fluorescence), ETS1 alone (arbitrary fluorescence units); higher = stronger binding). Details: ETS1 concentration 1 nM; RUNX1 concentration 0 nM.
T1 sequence: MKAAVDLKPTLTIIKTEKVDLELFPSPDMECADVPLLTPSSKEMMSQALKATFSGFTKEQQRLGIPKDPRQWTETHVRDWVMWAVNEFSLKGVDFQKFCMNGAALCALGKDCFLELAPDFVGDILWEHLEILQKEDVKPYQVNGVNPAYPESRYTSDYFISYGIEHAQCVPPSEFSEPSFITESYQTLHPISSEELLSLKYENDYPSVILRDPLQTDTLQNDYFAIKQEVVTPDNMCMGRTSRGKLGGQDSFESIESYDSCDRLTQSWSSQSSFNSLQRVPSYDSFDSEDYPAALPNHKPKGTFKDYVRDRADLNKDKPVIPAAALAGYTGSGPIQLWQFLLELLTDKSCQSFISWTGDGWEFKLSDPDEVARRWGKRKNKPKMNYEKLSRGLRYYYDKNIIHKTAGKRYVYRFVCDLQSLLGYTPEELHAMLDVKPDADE
Procedure: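 Cooperative genomic-context PBM: 36-bp genomic probes with neighbouring ETS1 and RUNX1 sites, double-stranded on Agilent 4x180k arrays. Full-length recombinant human ETS1 (1 nM) was incubated alone or with RUNX1 (25 nM) and detected with anti-ETS1 antibody plus Alexa488 secondary. Value is the median fluorescence intensity over 4 replicate spots; the ETS1+RUNX1 data were normalised to the ETS1-only data using probes without RUNX1 sites. The 36-bp variable region sits on the array probe with constant linker/primer flanks that are not printed.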

| Sequence | ETS1 binding intensity |
| --- | --- |
| ACCTCTCTCACTTCCTACCAGAGAACCACAGCCAAG | 538 |
| AGTAGAGGAGGAAGTTAAATGTGGTTTTCTGGGTGG | 864 |
| TCTAACGCTGAAGGAGGATGTGGTTTCCTATTGGAC | 1770 |
| CTCTTCAGCAGGAAATGATGTGGTAAAACAGGGTTA | 3000 |
| AGGCTGTGGCGGAAGTGGTCGCGTTACCGCTTGTTT | 6340 |
| AGCGTTGTCTTCCGGCCTCAACCACTCAGCGACCGG | 14400 |
| GCCGTGGGTACGACCGGAAGCCGCAGGTGGGTGAAG | 18000 |
| GTAGGGAAGACGGGATGTGGGTTTTCAGCCGTGGCC | 1220 |
| GCTGCCACTTCCCTTGCTTATTTCATGTGGTTTGGA | 552 |
| AAACCCTGAGTAATCGGAAGTGGTTAGGAGTGAGAG | 2190 |
| CCGCGCACCCGGAACTACCTCCCGACCCGCATCCCC | 562 |
| AGCCCGCCGGAAACTAGCGTCACCGCGCCAAGGTTC | 1440 |
| GCTTCTGAGGAAGTGCGTTTTGTGGGTAGGTGGAGT | 706 |
| AATATCCTGTATGTCATGCTTAAAAAGCCACAAAAC | 547 |
| AGGGCTGAAACAGGATGTGGTGAGTGAGGTAGGGTG | 6020 |
| TCCCACATCCTGTGCTCGTGCAGTGGTTAGGCTCAA | 562 |
| TGACATGGCTTCCGCCTTGGGCTTTGTGGTCTCCCA | 513 |
| CAGTTTGCCCCGGATGTTGACCGCCTTGAAGTCGTA | 4170 |
| TTAAGGAGCTTCCGGGGCCGCGGGTAGAGGCGGGTG | 629 |
| CCGGTCCGCTCGCCGGAAATGCGGGCTCTCCTGCCG | 8400 |

| Sequence | ETS1 binding intensity |
| --- | --- |
| GTGCAGACAGGAAATAGCTGCTCTGCGGCAGCCCGA | 5830 |
| CCCACTGATAAGACAGGATGTGGTAAAGAAGCCAGC | 5700 |
| GCTGTAGGAAATGTTATTCGCCGCGGTCAGGACAGG | 546 |
| CAGCTTTCCGGCCTGCAGCACAGGCAATGTGGTTTT | 341 |
| TTTTTTCCGCCTGTAGGGTCACATTGTGGTTGATTG | 446 |
| ACACAGAGAGTGAGAGGAAGTGGTTTAGAGATGAGA | 2440 |
| GACAGAGGAAACTAGGTGTGACAACCACAAACAGCT | 432 |
| TTGTCGGGTATGGGATGTGGGCAGAGAGTATGATGG | 604 |
| TGGCTTGTTTCCGGTTCCTCTGTGGCGCCGTTCTCG | 3480 |
| ACAGCGCCTCTTCCTGCTCTACCACATCTGATGTCC | 512 |
| GCCACCGTATTTCCGCGTTTTTCGCGGTAGGCGGGA | 465 |
| ATGCTAGAAAGCAGGAAGCCACAGACACGCCCCAAC | 1180 |
| CTTCAGGGGTGGGGCTTCCTGCCGCAGAGCCGCCTT | 543 |
| GACAGACCTTAGGAAGTCGCGGTTTCATCAGGGCTT | 422 |
| TAGCATGTGAGCTTCCTGTGGGTTTGTGCAGCCCCA | 616 |
| CTCCCCCAGCACATCCTCTGCCACCGCTGCCTTTCC | 579 |
| GTGGGGCAGGATGTGCTTGCCTGGCTGCGGTTGGAC | 2170 |
| CTTTGTTGAAAAGGATGTGGTCATCTGATCTTGCTG | 1070 |
| TTGGTGGCTTCCTGCCCAGGAGACCACACCCAGCTT | 540 |
| AACCCACCGGATGGAAGCTGCCACTCAGCCGCAGGA | 1100 |

Source: the supplement of paper PMC10681739
